# In PubChem BioAssay (NCI):
# This is part of a sample that, as a whole, favours compounds with a hit. Of some 79,000 tested, about 15% had one in any assay. Values without a mark were called inactive. Active and inactive are the calls of the source. Rule as the data show it: active = growth inhibition above about 70%; inactive = the rest.
# What was measured:
# [1] = NCI Yeast Anticancer Drug Screen. Data for the rad52 strain (AID 147);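 also: 0% = growth of vehicle-treated control cultures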; conditions: S. cerevisiae rad52 mutant growth inhibition, hits give high values
# In short: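 Inhibition of yeast growth, referenced to vehicle controls, was the measured output for a strain with defective DNA damage repair.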
# [2] = NCI Yeast Anticancer Drug Screen. Data for the wt1 strain (AID 149);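 also: 0% = growth of vehicle-treated wt1 cultures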; conditions: S. cerevisiae wt1 strain (SPY 50644) growth inhibition, hits give high values
# In short: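 Growth inhibition read against vehicle controls after compound exposure of the wt1 yeast strain.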
# [3] = NCI Yeast Anticancer Drug Screen. Data for the rad50EPP+ strain (AID 151);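 also: 0% = growth of vehicle-treated control cultures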; conditions: S. cerevisiae rad50 mutant strain, hits give high values
# In short: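 Genetically defined yeast (rad50EPP+, DNA damage repair alteration) is grown with compound, and inhibition of growth is expressed relative to vehicle-treated controls.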
# [4] = NCI Yeast Anticancer Drug Screen. Data for the mgt1 strain (AID 153); conditions: S. cerevisiae mgt1 mutant growth inhibition, hits give high values
# In short: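 In the mgt1 strain, test compounds were added and growth inhibition was determined relative to vehicle-treated controls.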
# [5] = NCI Yeast Anticancer Drug Screen. Data for the rad50 strain (AID 155);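 also: 0% = growth of vehicle-only cultures of the same strain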; conditions: S. cerevisiae rad50 strain growth inhibition, hits give high values
# In short: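 Readout: growth inhibition relative to vehicle-treated cultures. Compound exposure was carried out in a genetically defined yeast strain deficient in DNA damage repair.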
# [6] = NCI Yeast Anticancer Drug Screen. Data for the mec2-1 strain (AID 157); conditions: S. cerevisiae mec2-1 strain, hits give high values
# In short: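 Each compound was tested on mec2-1 yeast, a strain altered in DNA damage repair or cell cycle control. Growth inhibition is reported relative to vehicle.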
# [7] = NCI Yeast Anticancer Drug Screen. Data for the rad14 strain (AID 159);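 also: 0% = growth of vehicle-treated control cultures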; conditions: S. cerevisiae rad14 strain growth inhibition, hits give high values
# In short: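 Growth inhibition vs vehicle controls; genetically altered yeast strain (DNA damage repair defect) treated with test compounds.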
# [8] = NCI Yeast Anticancer Drug Screen. Data for the sgs1 mgt1 strain (AID 161);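 also: 0% = growth of cultures given vehicle only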; conditions: S. cerevisiae sgs1 mgt1 strain, hits give high values
# In short: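 Read-out: growth inhibition vs vehicle controls. Cells: mutant yeast strain deficient in DNA damage repair.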
# [9] = NCI Yeast Anticancer Drug Screen. Data for the CLN2oe strain (AID 163);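 also: 0% = growth of vehicle-only control cultures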; conditions: S. cerevisiae CLN2oe strain, hits give high values
# In short: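 First, the altered yeast strain was treated with each compound; second, its growth was measured; finally, inhibition was derived by comparison with vehicle controls.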
# [10] = NCI Yeast Anticancer Drug Screen. Data for the cln2 rad14 strain (AID 165);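 also: 0% = growth equal to vehicle treated cultures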; conditions: S. cerevisiae cln2 rad14 strain, hits give high values
# In short: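 Test compounds were added to cln2 rad14 yeast cultures; inhibition of growth was then determined by comparison with vehicle treatment.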
# [11] = NCI Yeast Anticancer Drug Screen. Data for the bub3 strain (AID 167); conditions: S. cerevisiae bub3 mutant strain, hits give high values
# In short: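 Readout: yeast growth inhibition, expressed relative to vehicle-only wells. The test organism is a mutant strain from a panel with lesions in DNA repair or checkpoint genes.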
# [12] = NCI Yeast Anticancer Drug Screen. Data for the wt2 strain (AID 169);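 also: 0% = growth of vehicle-treated yeast cultures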; conditions: S. cerevisiae wt2 strain growth inhibition, hits give high values
# In short: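 The panel's yeast strains carry defined changes in DNA repair or cell cycle genes. Each strain is grown with compound, and growth loss is scored relative to vehicle.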
# [13] = NCI Yeast Anticancer Drug Screen. Data for the mlh1 strain (AID 171);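 also: 0% = growth of vehicle-treated control cultures of the same strain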; conditions: S. cerevisiae mlh1 strain growth inhibition, hits give high values
# In short: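 Inhibition values reflect reduced yeast growth in the presence of compound, referenced to vehicle controls, using a strain chosen for its alteration in DNA repair or cell cycle control.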
# [14] = NCI Yeast Anticancer Drug Screen. Data for the sgs1 strain (AID 173);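 also: 0% = growth of vehicle-only control cultures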; conditions: S. cerevisiae sgs1 mutant, hits give high values
# In short: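 Vehicle-treated cultures served as reference for growth inhibition of a yeast strain altered in DNA damage repair or cell cycle control after compound exposure.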
# [15] = NCI Yeast Anticancer Drug Screen. Data for the mlh1 rad18 strain (AID 175); conditions: S. cerevisiae mlh1 rad18 strain growth inhibition, hits give high values
# In short: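 Inhibition values reflect reduced growth of mutant yeast versus vehicle-treated controls following compound exposure; the mutations affect DNA damage repair.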
# [16] = NCI Yeast Anticancer Drug Screen. Data for the rad18 strain (AID 177); conditions: S. cerevisiae rad18 mutant growth inhibition, hits give high values
# In short: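 Steps: expose repair-mutant yeast to compound; measure growth; express as inhibition relative to vehicle control.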
# [17] = at 5.0 µM (retest, dose inferred, filed as 0.5)
# [18] = at 50.0 µM (retest, dose inferred, filed as 5.0)
structure (smiles),measurement,setting,value
CCNCC(=O)O[C@]1(CC)C(=O)OCc2c1cc1n(c2=O)Cc2cc3ccccc3nc2-1,growth inhibition,[1]; at 1.2 µM,38%
same,growth inhibition,[1]; at 3.7 µM,28%
same,growth inhibition,[1]; at 11.0 µM,20%
same,growth inhibition,[1]; at 33.0 µM,19%
same,growth inhibition,[1]; at 100.0 µM,16%
same,growth inhibition,[2]; at 1.2 µM,19%
same,growth inhibition,[2]; at 3.7 µM,12%
same,growth inhibition,[2]; at 11.0 µM,13%
same,growth inhibition,[2]; at 33.0 µM,2%
same,growth inhibition,[2]; at 100.0 µM,4%
same,growth inhibition,[3]; at 1.2 µM,35%
same,growth inhibition,[3]; at 3.7 µM,25%
same,growth inhibition,[3]; at 11.0 µM,9%
same,growth inhibition,[3]; at 33.0 µM,2%
same,growth inhibition,[3]; at 100.0 µM,-11%
same,growth inhibition,[4]; at 1.2 µM,22%
same,growth inhibition,[4]; at 3.7 µM,33%
same,growth inhibition,[4]; at 11.0 µM,26%
same,growth inhibition,[4]; at 33.0 µM,18%
same,growth inhibition,[4]; at 100.0 µM,23%
same,growth inhibition,[5]; at 1.2 µM,22%
same,growth inhibition,[5]; at 3.7 µM,15%
same,growth inhibition,[5]; [17],72% (active)
same,growth inhibition,[5]; at 11.0 µM,17%
same,growth inhibition,[5]; at 33.0 µM,10%
same,growth inhibition,[5]; [18],90% (active)
same,growth inhibition,[5]; at 50.0 µM,86% (active)
same,growth inhibition,[5]; at 100.0 µM,-6%
same,growth inhibition,[6]; at 1.2 µM,35%
same,growth inhibition,[6]; at 3.7 µM,19%
same,growth inhibition,[6]; [17],4%
same,growth inhibition,[6]; at 11.0 µM,19%
same,growth inhibition,[6]; at 33.0 µM,6%
same,growth inhibition,[6]; [18],73% (active)
same,growth inhibition,[6]; at 50.0 µM,76% (active)
same,growth inhibition,[6]; at 100.0 µM,6%
same,growth inhibition,[7]; at 1.2 µM,11%
same,growth inhibition,[7]; at 3.7 µM,6%
same,growth inhibition,[7]; at 11.0 µM,-1%
same,growth inhibition,[7]; at 33.0 µM,6%
same,growth inhibition,[7]; at 100.0 µM,1%
same,growth inhibition,[8]; [17],31%
same,growth inhibition,[8]; [18],60%
same,growth inhibition,[8]; at 50.0 µM,57.5%
same,growth inhibition,[9]; at 1.2 µM,33%
same,growth inhibition,[9]; at 3.7 µM,30%
same,growth inhibition,[9]; at 11.0 µM,32%
same,growth inhibition,[9]; at 33.0 µM,22%
same,growth inhibition,[9]; at 100.0 µM,18%
same,growth inhibition,[10]; [17],15%
same,growth inhibition,[10]; [18],31%
same,growth inhibition,[10]; at 50.0 µM,25.6%
same,growth inhibition,[11]; at 1.2 µM,28%
same,growth inhibition,[11]; at 3.7 µM,1%
same,growth inhibition,[11]; [17],7%
same,growth inhibition,[11]; at 11.0 µM,14%
same,growth inhibition,[11]; at 33.0 µM,-2%
same,growth inhibition,[11]; [18],39%
same,growth inhibition,[11]; at 50.0 µM,40.8%
same,growth inhibition,[11]; at 100.0 µM,-6%
same,growth inhibition,[12]; at 1.2 µM,-29%
same,growth inhibition,[12]; at 3.7 µM,-32%
same,growth inhibition,[12]; at 11.0 µM,-19%
same,growth inhibition,[12]; at 33.0 µM,25%
same,growth inhibition,[12]; at 100.0 µM,76% (active)
same,growth inhibition,[13]; at 1.2 µM,13%
same,growth inhibition,[13]; at 3.7 µM,6%
same,growth inhibition,[13]; at 11.0 µM,-2%
same,growth inhibition,[13]; at 33.0 µM,-13%
same,growth inhibition,[13]; at 100.0 µM,-21%
same,growth inhibition,[14]; at 1.2 µM,9%
same,growth inhibition,[14]; at 3.7 µM,15%
same,growth inhibition,[14]; at 11.0 µM,13%
same,growth inhibition,[14]; at 33.0 µM,5%
same,growth inhibition,[14]; at 100.0 µM,-21%
same,growth inhibition,[15]; [17],16%
same,growth inhibition,[15]; [18],47%
same,growth inhibition,[15]; at 50.0 µM,47.4%
same,growth inhibition,[16]; at 1.2 µM,25%
same,growth inhibition,[16]; at 3.7 µM,27%
same,growth inhibition,[16]; at 11.0 µM,21%
same,growth inhibition,[16]; at 33.0 µM,22%
same,growth inhibition,[16]; at 100.0 µM,13%
O=C1C=C(CN(CCCl)CCCl)C(=O)C=C1CN(CCCl)CCCl,growth inhibition,[1]; at 1.2 µM,0%
same,growth inhibition,[1]; at 3.7 µM,0%
same,growth inhibition,[1]; at 11.0 µM,4%
same,growth inhibition,[1]; at 33.0 µM,14%
same,growth inhibition,[1]; at 100.0 µM,46%
same,growth inhibition,[2]; at 1.2 µM,-3%
same,growth inhibition,[2]; at 3.7 µM,0%
same,growth inhibition,[2]; at 11.0 µM,1%
same,growth inhibition,[2]; at 33.0 µM,3%
same,growth inhibition,[2]; at 100.0 µM,4%
same,growth inhibition,[3]; at 1.2 µM,1%
same,growth inhibition,[3]; at 3.7 µM,-2%
same,growth inhibition,[3]; at 11.0 µM,0%
same,growth inhibition,[3]; at 33.0 µM,3%
same,growth inhibition,[3]; at 100.0 µM,13%
same,growth inhibition,[4]; at 1.2 µM,-5%
same,growth inhibition,[4]; at 3.7 µM,0%
same,growth inhibition,[4]; at 11.0 µM,-1%
same,growth inhibition,[4]; at 33.0 µM,-1%
same,growth inhibition,[4]; at 100.0 µM,0%
same,growth inhibition,[5]; at 1.2 µM,-1%
same,growth inhibition,[5]; at 3.7 µM,-1%
same,growth inhibition,[5]; [17],1%
same,growth inhibition,[5]; at 11.0 µM,0%
same,growth inhibition,[5]; at 33.0 µM,12%
same,growth inhibition,[5]; [18],32%
same,growth inhibition,[5]; at 50.0 µM,14.8%
same,growth inhibition,[5]; at 100.0 µM,35%
same,growth inhibition,[6]; at 1.2 µM,-5%
same,growth inhibition,[6]; at 3.7 µM,-8%
same,growth inhibition,[6]; [17],0%
same,growth inhibition,[6]; at 11.0 µM,-3%
same,growth inhibition,[6]; at 33.0 µM,3%
same,growth inhibition,[6]; [18],12%
same,growth inhibition,[6]; at 50.0 µM,26.1%
same,growth inhibition,[6]; at 100.0 µM,15%
same,growth inhibition,[7]; at 1.2 µM,1%
same,growth inhibition,[7]; at 3.7 µM,4%
same,growth inhibition,[7]; at 11.0 µM,9%
same,growth inhibition,[7]; at 33.0 µM,28%
same,growth inhibition,[7]; at 100.0 µM,61%
same,growth inhibition,[8]; [17],-2%
same,growth inhibition,[8]; [18],24%
same,growth inhibition,[8]; at 50.0 µM,35.2%
same,growth inhibition,[9]; at 1.2 µM,-7%
same,growth inhibition,[9]; at 3.7 µM,-8%
same,growth inhibition,[9]; at 11.0 µM,-11%
same,growth inhibition,[9]; at 33.0 µM,-7%
same,growth inhibition,[9]; at 100.0 µM,-12%
same,growth inhibition,[10]; [17],-3%
same,growth inhibition,[10]; [18],8%
same,growth inhibition,[10]; at 50.0 µM,7.6%
same,growth inhibition,[11]; at 1.2 µM,-2%
same,growth inhibition,[11]; at 3.7 µM,-6%
same,growth inhibition,[11]; [17],-1%
same,growth inhibition,[11]; at 11.0 µM,-7%
same,growth inhibition,[11]; at 33.0 µM,-6%
same,growth inhibition,[11]; [18],8%
same,growth inhibition,[11]; at 50.0 µM,1.95%
same,growth inhibition,[11]; at 100.0 µM,-9%
